Assay results as given in PubChem BioAssay AID1478 (National Center for Advancing Translational Sciences (NCATS), 2009).
The campaign covered roughly 200,000 compounds. About 860 (0.43%) were called active. The sample as a whole holds a higher share of actives than the screen did. The source holds several records for some structures; these can differ, active in one and inactive in another. A number with no mark means an inactive call. Calls come from the whole dose curve; as a rule, active = well fitted inhibition curve with a large enough effect; inconclusive = small, poorly fitted or top-dose-only effect; inactive = flat fitted curve, though single readings scatter.

Molecular target: Cruzipain (Trypanosoma cruzi) (UniProt P25779)
Assay: qHTS Assay for Promiscuous and Specific Inhibitors of Cruzain (with detergent); note: nearly all actives have a fitted effect of over 40% in size
Conditions: purified cruzain, Z-FR-AMC fluorescence, 0.01% Triton
Procedure: Cruzain (3.4.22.51) is a cysteine protease from the tropical parasite Trypanosoma cruzi. Dual qHTS experiment was performed against the NCGC compound collection in order to 1) identify novel inhibitors of the enzyme and 2) profile the compound collection for promiscuous inhibitors operating via colloidal aggregation (by performing detergent-free and detergent-containing comparison screens). Cruzain was assayed by the use of fluorogenic coumarin-based substrate Z-FR-AMC: proteolytic cleavage releases AMC, whose fluorescence is measured at 360 nm excitation and 450 nm emission. Purified cruzain was supplied by the labs of Prof. James McKerrow and Brian Shoichet, UC San Francisco.
This assay had 0.01% Triton X-100 concentration. See also releated assay "qHTS Assay for Promiscuous and Specific Inhibitors of Cruzain (without detergent)" with 0.00005% Triton X-100.
See following references for additional details:
Assay Provider: Shoichet, Brian; University of California, San Fancisco
Screening Center PI: Austin, C.P.
Screening Center: NIH Chemical Genomics Center [NCGC]
Buffer: 100 mM Sodium Acetate, pH 5.5, 5 mM DTT, Triton X-100 concentration: 0.01%.
Buffer in columns 3 and 4 as negative control (no enzyme).
Substrate solution: 2 uM final concentration of Z-FR-AMC (catalog number I-1160, Bachem) dispensed throughout the plate.
Enzyme: 1.5 nM Cruzain final concentration in columns 1, 2, 5-48. Column 1 is neutral (100% activity). Column 2 contained titration of covalent inhibitor K11777, starting concentration 1 mM, then 1:2 dilution in duplicate).
Three uL of enzyme or buffer were dispensed to 1536-well Greiner black solid bottom plates. Compounds and controls (23 nL) were transferred via Kalypsys PinTool. The plates were incubated for 15 min at room temperature, and then 1 uL of substrate solution was added to start the reaction. The plates were immediately transferred to and read 4 times every 30 seconds for 2 min on ViewLux High-throughput CCD imager (Perkin-Elmer) using 360 nm excitation and 450 nm emission fluorescence protocol. The fluorescence intensity difference between the third and the first time points (time lapse of 60 seconds) was used to compute reaction progress.
Potency is the fitted concentration of half-maximal effect.

Chain of Cruzipain (Trypanosoma cruzi) (P25779 123-467 limits assumed): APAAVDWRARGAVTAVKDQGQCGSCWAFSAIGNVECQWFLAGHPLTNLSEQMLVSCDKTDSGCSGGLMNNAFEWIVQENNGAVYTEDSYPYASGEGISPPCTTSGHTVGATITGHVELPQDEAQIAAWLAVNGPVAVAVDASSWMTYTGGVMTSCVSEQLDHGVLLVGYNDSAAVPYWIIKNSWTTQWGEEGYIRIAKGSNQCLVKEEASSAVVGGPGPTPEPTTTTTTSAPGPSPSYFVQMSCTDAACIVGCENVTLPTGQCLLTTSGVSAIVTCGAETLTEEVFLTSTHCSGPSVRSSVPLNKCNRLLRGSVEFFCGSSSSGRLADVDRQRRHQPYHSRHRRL

Row | Compound | max response, negative = inhibition | Potency
1 | O=C(CNC(=O)c1ccco1)OCC(=O)c1ccccc1 | -1.99% | –
2 | CCOc1ccc(NC(=O)c2cc3c(=O)n(Cc4cccs4)ccc3nc2C)cc1 | -4.36% | –
3 | CC(NC(=O)CCc1cn(Cc2ccccc2Cl)c2ccccc12)c1ccccc1 (stereo not drawn) | -2.02% | –
4 | O=C(NCc1ccccn1)c1ccc2nc(-c3ccco3)c(-c3ccco3)nc2c1 | – | 22.4 µM (active)
5 | COc1ccc(Cl)cc1NC(=O)CNc1ccccc1F | -7.98% | –
6 | O=C(CCS(=O)(=O)c1ccc2c(c1)NC(=O)CO2)Nc1cccc(C(F)(F)F)c1 | -1.23% | –
7 | COc1ccc(-c2noc(-c3ccc(N4CCN(c5ccccc5)CC4)c([N+](=O)[O-])c3)n2)cc1OC | -4.6% | –
8 | CCOC(=O)c1c(C)[nH]c(CCC(=O)Nc2ccc(OC)c(OC)c2)c1C | 2.38% | –
9 | COc1cccc(C(=O)NCC(=O)OCc2cc(=O)n3ccsc3n2)c1 | -1.65% | –
10 | COc1ccc2[nH]c3c(c2c1)CCN(C(=O)CCC1CCCC1)C3c1ccc(F)cc1 (stereo not drawn) | 7.03% | –
11 | COc1ccc(OCCCn2c(C)nc3cc(C)c(C)cc32)cc1 | -3.67% | –
12 | Oc1c(Cl)cc(Cl)c(Cl)c1Cc1c(O)c(Cl)cc(Cl)c1Cl | -22.8% | 25.1 µM (active)
13 | COc1ccc(-n2c(=O)c3c(c4cc(OC)ccc4n3C)n(Cc3cccc(C)c3)c2=O)cc1 | -1.25% | –
14 | CCc1ccccc1NC(=O)c1cnn(-c2ccc(F)cc2)c1C1CCNCC1 | -1.82% | –
15 | O=C(CSc1nc2nccnc2c(=O)n1CCc1c[nH]c2ccccc12)Nc1ccccc1F | -2.4% | –
16 | Cc1cccc(C(=O)NCCCN2CCCC2=O)c1 | 6.06% | –
17 | COC(=O)c1ccccc1NC(=O)c1cc(-c2ccccc2O)no1 | -8.5% | –
18 | COC(=O)c1scc(-c2ccc(C)cc2)c1S(=O)(=O)Nc1cc(Cl)c(OC)cc1OC | -7.07% | –
19 | COc1ccc(OC)c(-n2nnc(-c3nc(-c4cc(OC)c(OC)c(OC)c4)no3)c2C)c1 | 2.73% | –
20 | Cc1ccc(S(=O)(=O)c2c(Nc3cccc(Cl)c3)sc(C(=O)c3ccc4c(c3)OCO4)c2N)cc1 | -3.98% | –
21 | O=C(CCOc1ccccc1)N(Cc1cccnc1)c1nc2ccc(Cl)cc2s1 | -5.3% | –
22 | CCOc1ccc(CNC(=O)C2CCCN(S(=O)(=O)N(CC)c3ccc(OCC)cc3)C2)cc1 (stereo not drawn) | 3.48% | –

Row | Compound | max response, negative = inhibition | Potency
23 | O=C(Nc1nnc(SCc2ccccc2)s1)c1ccco1 | 0.832% | –
24 | CC(=O)Nc1cc(C(=O)NCc2ccc(F)cc2Cl)ccc1Sc1ccc(Cl)cc1 | 1.77% | –
25 | Cc1ccc(C)c(NC(CC(=O)c2ccccc2)C(=O)OCC(=O)c2cccs2)c1 (stereo not drawn) | -3.94% | –
26 | O=C(Nc1ccc(Br)cc1)c1ccc(Br)c(S(=O)(=O)NCc2ccccc2)c1 | -3.54% | –
27 | Cc1ccc(-c2cn3c(n2)sc2cc(C(=O)NCc4cccs4)ccc23)c(C)c1 | -2.89% | –
28 | Cn1c(C(=O)NCCN2CCc3ccccc3C2)cc2c(=O)[nH]c3ccccc3c21 | – | 15.8 µM (active)
29 | Cc1cc(C(=O)Nc2ccccc2N2CCOCC2)c2ccccc2n1 | 7.98% | –
30 | c1ccc(-c2nnc(SCc3nc4ccccc4[nH]3)o2)cc1 | – | 25.1 µM (active)
31 | COc1ccc2c(Sc3ccc(C)cc3)c(C(=O)NC(C)c3ccccc3)[nH]c2c1 (stereo not drawn) | -7.2% | –
32 | Cc1ccc(CSc2nc3ccsc3c(=O)n2CCC(C)C)cc1 | -1.1% | –
33 | Clc1ccccc1CSc1nncn2c1cc1occc12 | -2.67% | –
34 | Cc1ccccc1CNC(=O)c1cccc(NC(=O)c2nsc3ccccc23)c1 | -4.52% | –
35 | CNc1ccc(-c2nc(-c3ccco3)no2)cc1[N+](=O)[O-] | -3.84% | –
36 | O=S(=O)(NCCc1nnc2ccc(SCc3ccc(Cl)cc3Cl)nn12)c1ccccc1 | -7.61% | –
37 | COc1cccc(NC(=S)NCCCN2CCOCC2)c1 | -2.47% | –
38 | O=C(CS(=O)(=O)c1cccc2nsnc12)N1CCN(c2cccc(Cl)c2)CC1 | -2.29% | –
39 | CCc1nc(-c2cc(S(=O)(=O)N3CCN(c4ccc(OC)cc4)CC3)ccc2OC)no1 | -3.17% | –
40 | O=C(NCCN1CCN(Cc2ccccc2)CC1)c1cc2c(=O)[nH]c3ccccc3c2s1 | -12.6% | –
41 | O=C(COC(=O)[C@H](Cc1ccccc1)NC(=O)c1cccs1)Nc1cc(F)ccc1F | – | 20 µM (active)
42 | CC(C)c1ccc(NC(=O)C2CCN(c3nc(-c4ccc(C(C)C)cc4)no3)CC2)cc1 | 0.837% | –
43 | Cc1ccc(-c2cnc(C3CC3)o2)cc1S(=O)(=O)Nc1cccc(C)c1C | -6.32% | –
44 | COc1ccccc1/C=C/C1=NC(=C\N(C)C)/C(=O)O1 | -17.3% | –

Row | Compound | max response, negative = inhibition | Potency
45 | CC(C)(C)c1ccc(C(=O)Nc2ccc3c(c2)CCCN3C(=O)c2cccs2)cc1 | -4.1% | –
46 | CCCCn1c(CCCNC(=O)CC)nc2ccccc21 | -2.07% | –
47 | CCC(=O)N1CCc2cc(CNS(=O)(=O)c3ccc(Br)s3)ccc21 | -0.767% | –
48 | COc1cc(-c2noc(-c3ccc(N4CCCC4)c([N+](=O)[O-])c3)n2)cc(OC)c1OC | -7.32% | –
49 | COc1cc(NC(=O)c2cc(C3CC3)nc3c2c(C)nn3-c2ccccc2)cc(OC)c1 | -4.38% | –
50 | Cc1ccc(NC(=O)c2cc(S(=O)(=O)NCCC3=CCCCC3)ccc2F)cc1C | 1.53% | –
51 | c1ccc(Nc2nc(N3CCOCC3)c3ccccc3n2)cc1 | – | 14.1 µM (active)
52 | CC(=O)Nc1ccc(NC(=O)C2CCCN(S(=O)(=O)c3ccc4c(c3)CCCC(=O)N4)C2)cc1 (stereo not drawn) | -1.66% | –
53 | O=C(NCc1ccccn1)c1cc(-c2ccccc2Cl)on1 | -2.6% | –
54 | O=C(NCCCO)C(=O)Nc1c2c(nn1-c1ccc(F)cc1)CSC2 | -6.19% | –
55 | COc1ccc(Cl)cc1NC(=O)Cn1c(=O)c2ccccc2n2nncc12 | -4.81% | –
56 | COc1cc(NC(=S)NCCSc2ccc(C)cc2)cc(OC)c1 | – | 2 µM (active)
57 | CCOc1cc(-c2nnc(SCC(=O)NC3CCCCC3)nc2-c2ccc(OC)c(OCC)c2)ccc1OC | 0.915% | –
58 | CCCCn1c(=N)c(S(=O)(=O)c2ccccc2)cc2c(=O)n3cccc(C)c3nc21 | 0.669% | –
59 | Cn1c(C(=O)NCCCN2CCN(c3cccc(Cl)c3)CC2)cc2c(=O)n(C)c3ccccc3c21 | -27.7% | –
60 | CC(C)Nc1nc(N(c2ccccc2)c2ccccc2)nc(-n2ccnc2)n1 | 1.14% | –
61 | O=C(OCN1C(=O)c2ccccc2C1=O)/C(=C\c1ccco1)NC(=O)c1ccccc1 | – | 0.316 µM (active)
62 | c1ccc2cc3c(NCCN4CCOCC4)ccnc3cc2c1 | – | 28.2 µM (active)
63 | COc1ccc(C)cc1-n1nnnc1SCC(=O)c1cc(C)n(Cc2ccco2)c1C | -1.61% | –
64 | CC(Oc1ccc(Cl)cc1)C(=O)OCC(=O)Nc1ncc(Cl)cc1Cl (stereo not drawn) | -4.76% | –
65 | Cc1ccc(-c2cc(C(=O)Oc3ccccc3Cl)no2)cc1C | -5.97% | –
66 | N#Cc1nc(N)nc(N(c2ccccc2)c2ccccc2)n1 | – | 2.24 µM (active)

Row | Compound | max response, negative = inhibition | Potency
67 | CN(c1ccc(C(=O)NCc2ccccn2)cc1)S(C)(=O)=O | 1.59% | –
68 | O=C(NCc1ccccc1Cl)C1=Cc2cc(Br)ccc2OC1 | -4.23% | –
69 | CC(=O)c1c(O)c(C)c(O)c(Cc2c(O)c3c(c(C(=O)/C=C/c4ccccc4)c2O)OC(C)(C)C=C3)c1O | -22.4% | –
70 | Cc1ccccc1CSCCNC(=O)C1CCN(S(=O)(=O)Cc2ccccc2)CC1 | -4.58% | –
71 | CC(C)C[C@H](NC(=O)[C@@H]1O[C@H]1C(=O)O)C(=O)NCCCCN=C(N)N | – | 0.0562 µM (active)
72 | Cc1cccc(CNC(=O)c2cnc3sc(N4CCCCC4)nn3c2=O)c1 | 3.23% | –
73 | CC(=O)c1ccc(S(=O)(=O)N2CCC(Oc3ccc(-n4cnnn4)cc3)CC2)cc1 | 0.367% | –
74 | CCOC(=O)c1ccc(CSc2nnc3cc(C)c4ccccc4n23)cc1 | -5.57% | –
75 | Cc1ccc(-c2onc(C)c2C)cc1S(=O)(=O)Nc1ccccn1 | -0.474% | –
76 | O=c1cc2nc(-c3ccccc3)nc(SCCOc3ccc(Cl)cc3)n2[nH]1 | 0.045% | –
77 | c1ccc(CSc2nnc(-c3ccco3)c(-c3ccco3)n2)cc1 | – | 14.1 µM (active)
78 | COc1ccc(N2C(=O)CSC23C(=O)N(Cc2cccc(F)c2)c2ccccc23)cc1Cl (stereo not drawn) | -6.49% | –
79 | COc1ccc(OC)c(-n2nnc3c(sc4nc(C)c(Br)c(C)c43)c2=O)c1 | -8.66% | –
80 | O=S(=O)(c1ccc2nc(NCc3ccccc3Cl)ccc2c1)N1CCCCC1 | -1.7% | –
81 | COc1ccccc1CNc1ccc(-c2nc(-c3ccccc3C)no2)cc1[N+](=O)[O-] | -3.81% | –
82 | Cc1ccc(Cn2c(CNC(=O)Cc3cccc(C)c3)nc3cccnc32)cc1 | -1.98% | –
83 | COCCNC(=O)COc1ccccc1C | 1.74% | –
84 | COc1cc(OC)c(N(C)C(=O)c2cc3c(=O)oc4ccccc4c3s2)cc1Cl | -0.489% | –
85 | CCCn1c(=N)c(C(=O)NCc2ccccc2)cc2c(=O)n3cccc(C)c3nc21 | -0.842% | –
86 | Clc1ccccc1CSc1nnc(-c2ccco2)c(-c2ccco2)n1 | – | 25.1 µM (active)
87 | COc1ccc(C(=O)N2CC3(C)CC2CC(C)(C)C3)cc1OC (stereo not drawn) | -2.5% | –
